# Measurements: PubChem BioAssay AID886 (National Center for Advancing Translational Sciences (NCATS), 2007)
# Several values for one entry are separate records, joined by “and”; a condition that tells them apart may be missing. Equal values may be shown once. Out of some 73,000 compounds screened, about 2,500 (3.4%) were called active. Another 7% or so got no clear call; they are omitted. Many of the other results were omitted from the sample, so actives are more common in it than they were. A number with no mark means an inactive call. Calls come from the whole dose curve; as a rule, active = well fitted inhibition curve with a large enough effect; inconclusive = small, poorly fitted or top-dose-only effect; inactive = no such curve, though single readings can be large or run the other way.
# Biological target: 3-hydroxyacyl-CoA dehydrogenase type-2 (Homo sapiens) (UniProt Q99714)
# Sequence (Q99714 whole entry, looked up): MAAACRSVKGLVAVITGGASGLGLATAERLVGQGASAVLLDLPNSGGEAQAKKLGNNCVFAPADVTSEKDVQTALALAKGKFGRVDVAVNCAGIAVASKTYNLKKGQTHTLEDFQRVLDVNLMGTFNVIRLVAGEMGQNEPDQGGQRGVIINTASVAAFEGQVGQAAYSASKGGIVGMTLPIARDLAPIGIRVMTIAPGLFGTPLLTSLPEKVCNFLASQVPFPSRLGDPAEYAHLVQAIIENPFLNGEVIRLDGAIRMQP
# Sequence (Q99714 whole entry, looked up): as above
# Assay: qHTS Assay for Inhibitors of HADH2 (Hydroxyacyl-Coenzyme A Dehydrogenase, Type II); note: nearly all actives have a fitted effect of over 60% in size
# Conditions: recombinant HADH2, NADH fluorescence, beta-hydroxybutyryl-CoA; series mostly up to 57.1 µM; activity change, negative = inhibition: at the top concentration
# Source text: Assay Overview: NIH Molecular Libraries Screening Centers Network [MLSCN] NIH Chemical Genomics Center [NCGC] Structural Genomics Consortium [SGC] Grant Number: None HADH2: Hydroxyacyl-Coenzyme A dehydrogenase, type II, was supplied by researchers at the Structural Genomics Consortium, Oxford University lab (PI Udo Oppermann). The mitochondrial enzyme 17-hydroxysteroid dehydrogenase type 10 (HSD17-10) previously classified as type II hydroxyacyl-CoA dehydrogenase (HADH2) catalyzes the NAD+ dependent oxidation of a variety of substrates including acyl-CoAs, androgens and neurosteroids as well as bile acids(Shafqat N, Marschall HU, Filling C, et al. Biochemical Journal. 2003;376(Pt 1):49-60). The role in neurodegeneration by binding to amyloid-peptide led to its identification (Oppermann UC, et al FEBS Letters. 1999;451(3):238-242 and Yan SD, et al. Nature. 1997;389(6652):689-695), and mutations in its gene appear to be causative for 2-methyl-3-hydroxybutyryl-CoA dehydrogenase deficiency (Ofman R, et al. American Journal of Human Genetics. 2003;72(5):1300-1307). The enzyme was produced by E.coli fermentation as His-tagged recombinant for the purpose of X-ray structure determination, and had been mass-spectrometry characterized. Inhibition of HADH2 activity was screened by utilizing beta-hydroxybutyryl coenzyme A as an electron donor and NAD+ as an electron acceptor/cofactor. An increase in the fluorescence intensity due to conversion of NAD+ to NADH was used to measure the enzyme activity.
# Assay Protocol: Buffer: 100 mM Tris-HCl pH 9.0, containing 0.01 % Tween-20. Reagents/Controls: Buffer in columns 3 and 4 as negative control (no enzyme). Substrate/cofactor solution: 1 mM NAD+ and 90 uM beta-hydroxybutyryl coenzyme A (Sigma-Aldrich, St. Louis, MO) final concentrations dispensed throughout the plate. Enzyme: 20 nM HADH2 final concentration in columns 1, 2, 5-48. Column 1 is neutral (100% activity). Column 2 contained titration of apomorphine (Sigma-Aldrich, A 4393, PubChem CID 2215, top concentration 500 uM, then 1:2 dilution in duplicate) Assay Steps: Three uL of enzyme were dispensed to 1536-well Greiner black solid bottom plates. Compounds and controls (23 nL) were transferred via Kalypsys PinTool. The plates were incubated for 15 min at room temperature, and then 1 uL of substrate/cofactor solution was added to start the reaction. The plates were immediately transferred to and read every 30 seconds for 4 min on ViewLux High-throughput CCD imager (Perkin-Elmer) using 360 nm excitation and 450 nm emission fluorescence protocol. The fluorescence intensity difference between the last and the first time points was used to compute reaction progress.
# % is set by controls: 0 for no effect and ±100 for the full control effect; potency is the fitted concentration of half-maximal effect.
Compound,Potency,"activity change, negative = inhibition"
CO[C@H]1COC(=O)CCC[C@@H](C)[C@H](OC)COC(=O)[C@@H](C)NC(=O)C/C=C\[C@@H]1C,,7.05% [at 11.4 µM]
O=C1C(c2ccccn2)=[N+]([O-])c2ccccc21,,-27.4%
CCCCn1c(SCC(=O)NCC2CCCO2)nc2ccc(N3CCOCC3)cc2c1=O (stereo not drawn),10 µM (active),
Cc1cccn2c(=O)c3cc(C(=O)N4COCC4(C)C)n(C)c3nc12,25.1 µM (active),
O=c1c(-c2ccc(F)cc2)nc2cncnc2n1-c1ccccc1,,-15.3%
COc1ccc(CCn2c(=N)c(C(=O)NCc3ccco3)cc3c(=O)n4cccc(C)c4nc32)cc1,,3.86%
N[C@@H](C(=O)O)c1ccc(P(=O)(O)O)cc1,,11%
COc1cccc([C@H](O)Cn2cc(-c3ccc(CON=C(C)C)cc3)nn2)c1,,4.01% [at 11.4 µM]
CC(C)=CCC/C(C)=C/CO/N=C1/C[C@@H](O)[C@@H](O)[C@@H]2[C@@H]3C(=O)N(C(C)(C)C)C(=O)[C@H]3CC[C@H]12,,2.13% [at 11.4 µM]
O=c1[nH]c(-c2ccccc2)c(-c2ccccc2)[nH]1,3.16 µM (active),
Cc1nc2cnc(N3CCNCC3)nc2n(CCc2ccccc2)c1=O,,8.83%
Cc1cc(C)c2nc3c(c([C@H](O)[C@@H]4CCCCN4)c2c1)CC/C3=C/c1ccc(Cl)cc1,,12.8% [at 11.4 µM]
COc1ccc(-c2n[nH]c(C)c2-c2ccc(OC)c(OC)c2)c(O)c1,,-5.55%
CN(C)C(=O)/N=N\C(=O)N(C)C,0.631 µM (active),
O=C1C[C@@H](O)[C@@H](O)[C@H]2[C@@H]3C(=O)N(Cc4ccc5c(c4)OCO5)C(=O)[C@@H]3CC[C@H]12,,-4.62% [at 11.4 µM] and -11.5% [at 11.4 µM]
c1coc(-c2nc3nc4ccccc4n3nc2-c2ccco2)c1,,-23.9%
Cc1cc(C)cc(N)c1,,-4.7%
CN1CCC(CNC(=O)c2ccc(-n3c(=O)c(=O)[nH]c4ccccc43)cc2)CC1,,-0.499%
C[C@@H]1O[C@@H](O[C@@H]2[C@@H](O)[C@H](OCCc3ccc(O)c(O)c3)O[C@H](CO[C@@H]3O[C@H](CO)[C@@H](O)[C@H](O)[C@H]3O)[C@H]2OC(=O)/C=C/c2ccc(O)c(O)c2)[C@H](O)[C@H](O)[C@H]1O,0.1 µM (active),
C1=C(N2CCOCC2)/C(=C/c2nc3ccccc3[nH]2)CC1,3.98 µM (active),
COC(=O)c1cccc(NC(=O)CSc2nc(C)cc(=O)[nH]2)c1,,-17.2%
CCCCC/C=C/C=C/C=O,,-1.37%
Oc1ccc(-c2csc(Nc3cccnc3)n2)cc1,,-8.12%
Cc1cccc(C(=O)O)c1,,4.88%

Compound,Potency,"activity change, negative = inhibition"
CC(=O)N1CCC2(CC1)CCN(c1ccncc1)CC2,,-5.97%
CCCC(=O)Nc1cccc(-c2cn3ccsc3n2)c1,,5.86%
Nc1ccc2c3c(cccc13)C(=O)NC2=O,,12.8%
O=c1cc(-c2ccccc2)[nH]c2nc(Cl)ccc12,25.1 µM (active),
CC/C=C/C/C=C/C/C=C/CCCCCCCC(=O)OCC,,-7.06%
CC(C)C1N=C2c3ccccc3N=C(SCC(=O)c3ccc(O)c(O)c3)N2C1=O (stereo not drawn),,-14.9%
Cc1cccc(-n2c(N)c(C(=O)N3CCN(C)CC3)sc2=S)c1,0.631 µM (active),
N=C(CC(=O)Nc1ccccn1)c1ccccc1,,6.89% [at 11.4 µM]
O=C1C(c2[nH]c3ccccc3c2O)=Nc2ccccc21,,13.6%
C[C@]12C=CC(=O)C=C1CC[C@@H]1[C@@H]2C(=O)C[C@@]2(C)[C@H]1CC[C@]2(O)C(=O)CO,,7.63%
C[C@@H](c1ccccc1)N1C(=O)[C@H]2[C@H]3[C@H](O)[C@H](O)C/C(=N/OC[C@@H](O)COCc4ccco4)[C@@H]3CC[C@@H]2C1=O,,7.28% [at 11.4 µM]
Fc1ccc(-c2nnc(CSc3nnc(-c4ccc5c(c4)OCO5)o3)o2)cc1,,6.68%
C[C@H]1CC[C@H](C(=O)O)N[C@@H]1c1ccc(C#Cc2ccccc2)cc1,,4.48% [at 11.4 µM]
CC(C)NC(=O)N1CC[C@@]2(CCCN(C(=O)c3cccc(F)c3)C2)C1,,2.38%
CCC(=O)Nc1ccc(C(=O)Nc2ccc3c(c2)C(=O)N(CC2CCCO2)C3=O)cc1 (stereo not drawn),10 µM (active),
CC(Sc1nc2ccccc2c(=O)n1Cc1ccco1)C(=O)c1ccccc1 (stereo not drawn),,0.159%
CC(C)C[C@@H](CC(=O)N[C@@H](CCC(=O)O)CC(=O)O)NC(=O)[C@@H]1CCCC[C@H]1NC(=O)C[C@@H](NC(=O)C[C@H](CO)NC(=O)[C@@H]1CCCC[C@H]1N)C(C)C,,-24.3%
COC(=O)c1ccc2c(=O)n(CC3CCCO3)c(=S)[nH]c2c1 (stereo not drawn),,-4.1%
CCOCCCNC(=O)c1c[nH]c2cc(C)ccc2c1=O,,-1.39%
Cc1ccc(NC(=O)c2cccc(N(C)C)c2)cc1NC(=O)c1ccc(O)cc1,,-1.28%
CCOc1nc(OCC)nc(-n2cc(-c3ccccc3)nn2)n1,,5.08%
COc1ccc(CCn2c(-c3ccco3)nc3nc4ccccc4nc32)cc1OC,,-13.7%
CS(=O)(=O)N1CCC2(CCN(c3ccncc3)CC2)CC1,,2.81%
COc1ccc(-n2c(C)cc(C(=O)CSc3nnc(-c4cccs4)o3)c2C)cc1,,-5.17%
